# Assay results published in the antibiotic and cytotoxicity screens of Wong et al. (2023).
# Hit rate of the full screen: of about 39,000 compounds, about 500 (1.3%) were called active. What follows is part of a selection rich in actives, with near analogues and random picks from the rest.
# Test system: S. aureus RN4220
# Assay: growth inhibition call (relative growth <= 0.2)
# Conditions: 50 µM
row,SMILES,growth inhibition call
1,C[C@@H]1CN([C@H](C)CO)C(=O)c2cccc(NC(=O)Nc3ccc(C(F)(F)F)cc3)c2O[C@@H]1CN(C)C(=O)NC1CCCCC1,inactive
2,Cc1noc(C)c1S(=O)(=O)N(C)C[C@@H]1Oc2ccc(NS(C)(=O)=O)cc2CC(=O)N([C@H](C)CO)C[C@H]1C,inactive
3,C[C@@H]1CN([C@@H](C)CO)C(=O)c2cc(NS(=O)(=O)c3ccc(Cl)cc3)ccc2O[C@@H](C)CCCCO[C@@H]1CN(C)Cc1ccccc1,inactive
4,C[C@@H]1CN([C@@H](C)CO)C(=O)CCCn2nncc2CO[C@@H]1CN(C)C(=O)Nc1ccc(C(F)(F)F)cc1,inactive
5,Cc1noc(C)c1NC(=O)Nc1ccc2c(c1)C(=O)N([C@@H](C)CO)C[C@@H](C)[C@H](CN(C)C(=O)Nc1ccc(F)cc1)OCCCC[C@@H](C)O2,inactive
6,COc1cc([C@@H]2c3cc4c(cc3[C@@H](O[C@@H]3O[C@@H]5CO[C@@H](C)O[C@H]5[C@H](O)[C@H]3O)[C@H]3COC(=O)[C@H]23)OCO4)cc(OC)c1O,active
7,C[C@H](CO)N1C[C@H](C)[C@H](CN(C)Cc2ccccc2)Oc2ccc(NC(=O)CCN3CCOCC3)cc2CC1=O,inactive
8,NC(=O)[C@H]1[C@@H]2C(=O)O[C@@H](c3ccccc3)[C@@H](c3ccccc3)N2[C@@H](c2ccccc2OCCO)[C@]12C(=O)Nc1ccc(C#CC3=CCCCC3)cc12,inactive
9,COc1ccccc1CNC(=O)C[C@H]1CC[C@H]2[C@@H](COC[C@@H](O)CN2C(=O)Nc2ccc(Cl)cc2)O1,inactive
10,C[C@H](CO)N1C[C@H](C)[C@H](CN(C)Cc2ccc(Cl)c(Cl)c2)Oc2ccc(NC(=O)Cn3cnnn3)cc2CC1=O,inactive
11,NCCn1cccn1,inactive
12,CCCCCCCCCCCCCCCC(=O)OCC(NC(=O)C(Cl)Cl)C(O)c1ccc([N+](=O)[O-])cc1 (stereo unspecified),inactive
13,CCOc1ccc(CO[C@@H]2O[C@H](CO)[C@@H](O)[C@H](O)[C@H]2NC(C)=O)cc1OC,inactive
14,Cc1cc(OCCCS(C)(=O)=O)cc(C)c1-c1cccc(COc2ccc3c(c2)OC[C@H]3CC(=O)O)c1,active
15,NC[C@@H]1O[C@H](C23CC4CC(CC(C4)C2)C3)Cc2c1ccc(O)c2O,active
16,COCCOC(=O)N1C(=O)[C@@]2(c3cc(C#CCNC(N)=O)ccc31)[C@H](c1ccccc1OCCO)N1[C@H](c3ccccc3)[C@H](c3ccccc3)OC(=O)[C@H]1[C@@H]2C(N)=O,inactive
17,CCn1cc(C(=O)O)c(=O)c2cc(F)c(N3CCNCC3)nc21,inactive
18,C[C@@H]1CN([C@@H](C)CO)C(=O)c2c(c3ccccc3n2C)-c2ccccc2CO[C@@H]1CN(C)Cc1cccc(C(F)(F)F)c1,inactive
19,CCCC#Cc1ccc2c(c1)O[C@@H](CN(C)C(=O)c1cnccn1)[C@@H](C)CN([C@@H](C)CO)S2(=O)=O,inactive
20,COc1cc(O)c(C(=O)O)c(O)c1,inactive
21,COc1ccc(S(=O)(=O)N[C@H]2CC[C@H](CCNC(=O)CN3CCOCC3)O[C@@H]2CO)cc1,inactive
22,O=C1O[C@H](c2ccccc2)[C@H](c2ccccc2)N2[C@H]1[C@@H](C(=O)N1CCCCCCC1)[C@]1(C(=O)Nc3ccc(C#CC4=CCCCC4)cc31)[C@H]2c1ccc(O)cc1,inactive
23,COC1(NC(=O)Cc2cccs2)C(=O)N2C(C(=O)[O-])=C(COC(N)=O)CSC21.[Na+] (stereo unspecified),active

row,SMILES,growth inhibition call
1,CC1COc2c(N3CCN(C)CC3)c(F)cc3c(=O)c(C(=O)O)cn1c23 (stereo unspecified),active
2,CCCCc1oc2ccc(NS(C)(=O)=O)cc2c1C(=O)c1ccc(OCCCN(CCCC)CCCC)cc1.Cl,inactive
3,O=C(Nc1ccc(-c2nc3ccc(NC(=O)c4ccc(Cl)cc4)cc3[nH]2)cc1)c1ccc(Cl)cc1,inactive
4,C[C@H](CO)N1C[C@H](C)[C@H](CN(C)S(=O)(=O)c2ccc(F)cc2)Oc2c(NC(=O)C3CCOCC3)cccc2C1=O,inactive
5,C=CC1=C(C(=O)O)N2C(=O)[C@@H](NC(=O)/C(=N\OCC(=O)O)c3csc(N)n3)[C@H]2SC1,active
6,C[C@@H]1CCCCO[C@H](CN(C)C(=O)CCCN(C)C)[C@@H](C)CN([C@H](C)CO)C(=O)c2cc(N(C)C)ccc2O1,inactive
7,CN1C(=O)c2cc(NS(C)(=O)=O)ccc2OC[C@H]2O[C@H](CC(=O)N3CCOCC3)CC[C@H]21,inactive
8,O=C(C[C@@H]1CC[C@@H]2[C@H](COC[C@H](O)CN2C(=O)Nc2cccc(Cl)c2)O1)NCc1ccccc1F,inactive
9,C[C@@H]1CN([C@H](C)CO)C(=O)c2cc(NC(=O)NC3CCCCC3)ccc2O[C@@H](C)CCCCO[C@@H]1CN(C)S(=O)(=O)c1cccs1,inactive
10,O=C(N[C@H](c1ccc(F)cc1)c1ccc2ccccc2n1)C1CCN(Cc2ccc(Oc3ccccc3)cc2)CC1,inactive
11,C[C@H](CO)N1C[C@H](C)[C@@H](CN(C)C(=O)c2ccncc2)OCCCC[C@H](C)Oc2ccc(NS(=O)(=O)c3ccc(Cl)cc3)cc2C1=O,inactive
12,C[C@H](CO)N1C[C@H](C)[C@H](CN(C)S(=O)(=O)c2ccc(Oc3ccccc3)cc2)OCc2cnnn2CCCC1=O,inactive
13,Cc1cc(O)c(C(=O)NC(C(=O)NC2C(=O)N3C(C(=O)O)=C(CSc4nnnn4C)CSC23)c2ccc(O)cc2)cn1 (stereo unspecified),active
14,C[C@@H]1CN([C@@H](C)CO)C(=O)c2cc(NS(=O)(=O)c3cn(C)cn3)ccc2O[C@@H]1CN(C)S(=O)(=O)c1cccs1,inactive
15,CON=C(C(=O)NC1C(=O)N2C(C(=O)O)=C(C[N+]3(C)CCCC3)CSC12)c1csc(N)n1.[Cl-] (stereo unspecified),active
16,C[C@H]1CN([C@@H](C)CO)C(=O)Cc2cc(NS(=O)(=O)c3cn(C)cn3)ccc2O[C@H]1CN(C)S(=O)(=O)c1cn(C)cn1,inactive
17,NNC(=O)c1ccccc1O,inactive
18,Cn1c(=O)c2c(ncn2C[C@@H](O)CNc2ccc(Br)cc2)n(C)c1=O,inactive
19,NC[C@@H]1O[C@H](O[C@H]2[C@@H](O)[C@H](O[C@@H]3[C@@H](O)[C@H](N)C[C@H](N)[C@H]3O[C@@H]3O[C@H](CO)[C@@H](O)C[C@H]3N)O[C@@H]2CO)[C@H](N)[C@@H](O)[C@@H]1O[C@H]1O[C@H](CO)[C@@H](O)[C@H](O)[C@@H]1O,inactive
20,CC(C)[C@@H](N)c1nc2ccccc2[nH]1,inactive
21,NNC(=O)c1cc(=S)nc[nH]1,inactive
22,COc1ccc(-n2nc(CCC(=O)N(C)O)cc2-c2ccc(Cl)cc2)cc1,inactive
23,C[C@H](CO)N1C[C@H](C)[C@H](CN(C)C(=O)Nc2ccc(C(F)(F)F)cc2)Oc2c(NC(=O)Nc3ccc(F)cc3)cccc2C1=O,inactive
